Source: PubChem BioAssay (Tox21)
Values joined by “and” are separate entries in the source; they are usually repeats but may differ in a detail not shown here. Equal entries are not always repeated. Records with an inconclusive call do not appear. Some compounds were tested as several samples or in several runs, with calls that do not always agree. Active and inactive are the calls of the source. Unless noted, calls follow the shape of the dose curve; as a rule, active = well fitted curve in the direction sought with a large enough effect in the repeat runs; inconclusive = weak or mixed curves; inactive = no such curve, though single readings can be large; an effect the other way counts as inactive or inconclusive.

How the values were obtained:
[1] = qHTS assay to identify small molecule antagonists of the androgen receptor (AR) signaling pathway using the MDA cell line in the presence of 0.5 nM R1881 - cell viability counter screen (AID 1259242); details: MDA-kb2 viability, CellTiter-Fluor protease fluorescence, 16 h; series mostly up to 92.4 µM; also: nearly all actives have a fitted effect of over 45% in size; also: potency is read from the fitted curve at half-maximal effect
Summary of the method: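 Live-cell protease activity was measured by CellTiter-Fluor fluorescence after 30 min. Before that, MDA-kb2 MMTV-luciferase cells had 16 hr at 37C without CO2, exposed to test compounds and 0.5 nM R1881 final.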

[2] = biological target: Estrogen receptor (Homo sapiens) (UniProt P03372); assay: qHTS assay to identify small molecule antagonists of the estrogen receptor alpha (ER-alpha) signaling pathway using the BG1 cell line in the presence of 0.1 nM 17-beta-estradiol (AID 1259244); details: VM7Luc4E2 (BG1) ERE-luciferase, antagonist mode, 0.1 nM E2, 22 h; series mostly up to 92.4 µM; also: nearly all actives have a fitted effect of over 50% in size; also: potency is read from the fitted curve at half-maximal effect
Summary of the method: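 Luciferase luminescence (ONE-Glo, 30 min at room temperature) was read after 22 hr at 37C exposure to compounds plus 17beta-estradiol at 0.1 nM final. Cells were VM7Luc4E2 with endogenous ER-alpha and an ERE-driven luciferase, pre-cultured 5 days in hormone-depleted medium.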

[3] = qHTS assay to identify small molecule phospholipidosis (PLD) inducers (AID 1259344; active = well fitted curve in the direction sought with a large enough effect; an effect the other way counts as inactive or inconclusive); details: HepG2 phospholipidosis, LipidTOX Red imaging, 24 h; series mostly up to 38.3 µM
Summary of the method: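 Read-out is LipidTOX Red fluorescence (ex 595/em 615) imaged in HepG2 cells after 24 h compound exposure at 37 C, with Hoechst nuclear counterstain (ex 352/em 461) allowing per-cell normalisation.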

[4] = qHTS assay to identify small molecule HDAC inhibitors (AID 1259364); details: HCT-116 HDAC-Glo I/II luminescence, 2 h; series mostly up to 92.4 µM; also: nearly all actives have a fitted effect of over 45% in size; also: potency is read from the fitted curve at half-maximal effect
Summary of the method: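 Luminescence read after 30 min room-temperature HDAC-Glo incubation measures cellular class I/II HDAC activity. Compounds were applied for 2 hr at 37 C to HCT-116 wild-type cells seeded the day before.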

[5] = qHTS assay to identify small molecule HDAC inhibitors - cell viability counter screen (AID 1259365); details: HCT-116 viability, CellTiter-Glo ATP luminescence, 2 h; series mostly up to 92.4 µM; also: nearly all actives have a fitted effect of over 50% in size; also: potency is read from the fitted curve at half-maximal effect
Summary of the method: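 Luminescence from CellTiter-Glo, developed 30min at room temperature, reports viability of wild-type HCT-116 cells treated 2hr with compounds at 37 C and 5% CO2 after overnight plating.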

[6] = qHTS assay to identify small molecule agonists of the sonic hedgehog signaling (Shh) pathway - cell viability counter screen (AID 1259366); details: NIH/3T3 Gli1-Luc viability, CellTiter-Fluor, 24 h; series mostly up to 92.4 µM; also: nearly all actives have a fitted effect of over 50% in size; also: potency is read from the fitted curve at half-maximal effect
Summary of the method: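 Cytotoxicity counter screen run in the same wells as the Shh reporter assay. NIH/3T3 cells carrying a Gli1 response element–driven luciferase were treated with DMSO-dissolved compounds for 24hr, and live-cell protease activity was measured with CellTiter-Fluor.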

[7] = qHTS assay to identify small molecule antagonists of the sonic hedgehog signaling (Shh) pathway - cell viability counter screen (AID 1259367); details: NIH/3T3 Gli1-Luc viability, CellTiter-Fluor, 24 h; series mostly up to 92.4 µM; also: nearly all actives have a fitted effect of over 55% in size; also: potency is read from the fitted curve at half-maximal effect
Summary of the method: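 Fluorescence read-out (CellTiter-Fluor, 1 hr at 37C) taken after 23 hr compound treatment of 3T3 Gli1-Luc cells stimulated with conditioned medium. Cells were seeded at 2,000 per well and pre-incubated 4 hr.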

[8] = qHTS assay to identify small molecule agonists of the sonic hedgehog signaling (Shh) pathway (AID 1259368; calls by dose curve;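 also: NIH/3T3-derived 3T3Gli1-Luc cells carrying a stable Gli1-driven firefly luciferase reporter; nearly all actives have a fitted effect of over 15% in size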); details: NIH/3T3 Gli1-Luc reporter, luciferase, 24 h; series mostly up to 92.4 µM
Summary of the method: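 Luminescence was read after 30 min at room temperature with luciferase reagent. Before that, 3T3Gli1-Luc cells (NIH/3T3 clone, stable Gli1-Luc reporter; 2,000/well) were exposed to compounds for 24 hr at 37C, 5% CO2, compounds being added 4 hr post-plating.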

[9] = qHTS assay to identify small molecule antagonists of the sonic hedgehog signaling (Shh) pathway (AID 1259369; calls by dose curve; also: nearly all actives have a fitted effect of over 45% in size; also: potency is read from the fitted curve at half-maximal effect); details: NIH/3T3 Gli1-Luc reporter, Shh antagonist, luminescence 24 h; series mostly up to 92.4 µM
Summary of the method: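 Antagonist mode: compound added to 3T3 Gli1-Luc cells followed by conditioned-medium stimulation, 24 h at 37 C, 5% CO2. Inhibition taken as loss of Gli1-driven luciferase luminescence.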

[10] = qHTS assay to identify small molecule agonists of the androgen receptor (AR) signaling pathway in the presence of an antagonist - cell viability counter screen (AID 1259379); details: MDA-kb2 viability, CellTiter-Fluor, 16 h; series mostly up to 92.4 µM; also: nearly all actives have a fitted effect of over 25% in size; also: potency is read from the fitted curve at half-maximal effect
Summary of the method: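 Cytotoxicity counter-screen run in the same wells as the nilutamide-challenged (3.0 µM final) AR agonist assay in MDA-kb2 cells. Compounds tested at 15 concentrations for 16 h, 37 °C without CO2; CellTiter-Fluor fluorescence read.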

[11] = qHTS assay to identify small molecule agonists of the estrogen receptor beta (ER-beta) signaling pathway - cell viability counter screen (AID 1259380); details: ER-beta-bla HEK293T viability, CellTiter-Glo luminescence, 16 h; series mostly up to 92.4 µM; also: nearly all actives have a fitted effect of over 30% in size; also: potency is read from the fitted curve at half-maximal effect
Summary of the method: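 Cell viability counter screen: CellTiter-Glo luminescence (30 min, room temperature) measured in the same wells as the beta-lactamase readout, after 16 hr compound exposure at 37C of ER-beta-bla HEK293T cells in 2% charcoal-stripped FBS medium.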

[12] = qHTS assay to identify small molecule antagonists of the estrogen receptor beta (ER-beta) signaling pathway - cell viability counter screen (AID 1259382); details: ER-beta-UAS-bla HEK293T viability, CellTiter-Glo luminescence, 16 h; series mostly up to 92.4 µM; also: nearly all actives have a fitted effect of over 55% in size; also: potency is read from the fitted curve at half-maximal effect
Summary of the method: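 Cytotoxicity was measured in the same wells by CellTiter-Glo luminescence after 30 min at room temperature. Cells were ER-beta-bla HEK293T in charcoal-stripped serum, given compound together with 1 nM E2 and incubated 16 h at 37C.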

[13] = biological target: Estrogen receptor (Homo sapiens) (UniProt P03372); assay: qHTS assay to identify small molecule agonists of the estrogen receptor alpha (ER-alpha) signaling pathway in the presence of an antagonist (AID 1259383; calls by dose curve; also: top concentration of the series differs between compounds; nearly all actives have a fitted effect of over 15% in size); details: VM7Luc4E2 cells, ERE-luciferase, +ICI-182,780, 22 h; series mostly up to 92.4 µM
Summary of the method: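 Agonist-mode confirmation run in the presence of 10.0nM (final) ICI-182,780 antagonist. The reporter was ERE-driven luciferase in VM7Luc4E2 cells, grown in charcoal-stripped serum. Cells were exposed to 15-concentration compound series for 22hr, then ONE-Glo luminescence was read.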

[14] = qHTS assay to identify small molecule agonists or antagonists of the thyroid stimulating hormone receptor (TSHR) signaling pathway - wild type cell line counter screen (AID 1259384; calls by dose curve); details: HEK293 wild type, cAMP HTRF counter-screen, stronger effect = higher value; series mostly up to 92.4 µM
Summary of the method: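 Wild-type Hek293 cells, 800/well, 18 h at 37C, then compound with Ro20-1724 for 30 min RT. cAMP by HTRF (cAMP-d2/anti-cAMP cryptate), 1 h RT, fluorescence read. 15 concentrations, triplicates.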

[15] = biological target: Thyrotropin receptor (Homo sapiens) (UniProt P16473); assay: qHTS assay to identify small molecule antagonists of the thyroid stimulating hormone receptor (TSHR) signaling pathway (AID 1259385; calls by dose curve; also: nearly all actives have a fitted effect of over 20% in size); details: TSHR-HEK293 cAMP HTRF, TSH-stimulated antagonist mode; series mostly up to 92.4 µM
Summary of the method: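 TSHR-HEK293 cells (800/well) plated 18 h, then compounds with Ro20-1724 and TSH at 1.5 ng/mL final, 30 min at room temperature. cAMP quantified by HTRF (cAMP-d2/anti-cAMP-cryptate, 1 h); 15 concentrations in triplicate.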

[16] = qHTS assay to identify small molecule agonists of the estrogen receptor alpha (ER-alpha) signaling pathway in the presence of an antagonist - cell viability counter screen (AID 1259386); details: VM7Luc4E2 viability, CellTiter-Fluor fluorescence, 22 h; series mostly up to 92.4 µM; also: nearly all actives have a fitted effect of over 30% in size
Summary of the method: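 Compounds tested at 15 concentrations for 22 h at 37C alongside 10.0nM (final) ICI-182,780 antagonist, in VM7Luc4E2 cells grown in phenol red-free, charcoal-stripped medium. Viability read by CellTiter-Fluor fluorescence after 1 h reagent incubation.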

[17] = biological target: Progesterone receptor (Homo sapiens) (UniProt P06401); assay: qHTS assay to identify small molecule agonists of the progesterone receptor (PR) signaling pathway (AID 1346784; calls by dose curve; also: nearly all actives have a fitted effect of over 30% in size); details: PR-UAS-bla HEK293T, beta-lactamase FRET ratio, 16 h; series mostly up to 92.4 µM
Summary of the method: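 Beta-lactamase reporter read-out: after 16 hr compound treatment at 37C and a further 2 hr at room temperature with LiveBLAzer B/G FRET substrate, fluorescence was measured in PR-UAS-bla HEK 293T cells grown in 2% charcoal-stripped serum.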

[18] = biological target: Estrogen receptor beta (Homo sapiens) (UniProt Q92731); assay: qHTS assay to identify small molecule agonists of the estrogen receptor beta (ER-beta) signaling pathway (AID 1259377; active = well fitted activation curve with a large enough effect in the signal ratio in the repeat runs, not every such curve was filed as active; the % refers to the signal ratio); details: ER-beta-UAS-bla HEK293T, beta-lactamase FRET ratio, 16 h; series mostly up to 92.4 µM
Summary of the method: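 HEK293T ER-beta-UAS-bla; 2% charcoal-stripped FBS; cells pre-incubated 6 hr, compound 16 hr, 37C/5% CO2; LiveBLAzer B/G FRET substrate 2 h RT; fluorescence intensity read.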

[19] = biological target: Estrogen receptor beta (Homo sapiens) (UniProt Q92731); assay: qHTS assay to identify small molecule antagonists of the estrogen receptor beta (ER-beta) signaling pathway (AID 1259378; active = well fitted inhibition curve with a large enough effect in the signal ratio in the repeat runs, not every such curve was filed as active; the % refers to the signal ratio); details: ER-beta-UAS-bla HEK293T, beta-lactamase FRET ratio, 16 h; series mostly up to 92.4 µM
Summary of the method: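 ER-beta-UAS-bla HEK293T cells in 2% charcoal-stripped FBS medium treated with compound plus 1nM final 17-beta-estradiol for 16 hr at 37C. Beta-lactamase reporter read by FRET substrate fluorescence after 2 hours at room temperature.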

[20] = biological target: Androgen receptor (Homo sapiens) (UniProt P10275); assay: qHTS assay to identify small molecule agonists of the androgen receptor (AR) signaling pathway in the presence of an antagonist (AID 1259381; calls by dose curve; also: nearly all actives have a fitted effect of over 15% in size); details: MDA-kb2 MMTV-luciferase, AR agonist + nilutamide, 16 h; series mostly up to 92.4 µM
Summary of the method: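 Agonist-mode confirmation run against 3.0 uM final nilutamide: compounds titrated at 15 concentrations onto MDA-kb2 MMTV-luciferase reporter cells. Luminescence measured with ONE-Glo following 16 hr incubation, 37C, 0% CO2.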

Measured: Potency

Sequence of Estrogen receptor beta (Homo sapiens) (Q92731 whole entry, looked up): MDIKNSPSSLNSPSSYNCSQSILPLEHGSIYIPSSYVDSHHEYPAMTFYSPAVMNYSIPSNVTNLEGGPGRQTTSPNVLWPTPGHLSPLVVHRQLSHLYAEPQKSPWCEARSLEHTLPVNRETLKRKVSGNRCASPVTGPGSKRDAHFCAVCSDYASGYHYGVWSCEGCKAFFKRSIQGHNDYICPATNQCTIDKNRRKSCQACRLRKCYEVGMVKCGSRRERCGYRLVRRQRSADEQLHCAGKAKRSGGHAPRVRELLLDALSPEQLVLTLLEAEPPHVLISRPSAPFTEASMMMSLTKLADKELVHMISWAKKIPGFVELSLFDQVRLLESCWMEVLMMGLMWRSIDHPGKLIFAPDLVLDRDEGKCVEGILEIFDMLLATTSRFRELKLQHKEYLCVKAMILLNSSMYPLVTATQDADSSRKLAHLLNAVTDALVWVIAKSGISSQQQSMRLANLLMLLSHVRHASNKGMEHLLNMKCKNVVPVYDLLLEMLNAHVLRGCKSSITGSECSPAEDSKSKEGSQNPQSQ
Sequence of Estrogen receptor (Homo sapiens) (P03372 whole entry, looked up): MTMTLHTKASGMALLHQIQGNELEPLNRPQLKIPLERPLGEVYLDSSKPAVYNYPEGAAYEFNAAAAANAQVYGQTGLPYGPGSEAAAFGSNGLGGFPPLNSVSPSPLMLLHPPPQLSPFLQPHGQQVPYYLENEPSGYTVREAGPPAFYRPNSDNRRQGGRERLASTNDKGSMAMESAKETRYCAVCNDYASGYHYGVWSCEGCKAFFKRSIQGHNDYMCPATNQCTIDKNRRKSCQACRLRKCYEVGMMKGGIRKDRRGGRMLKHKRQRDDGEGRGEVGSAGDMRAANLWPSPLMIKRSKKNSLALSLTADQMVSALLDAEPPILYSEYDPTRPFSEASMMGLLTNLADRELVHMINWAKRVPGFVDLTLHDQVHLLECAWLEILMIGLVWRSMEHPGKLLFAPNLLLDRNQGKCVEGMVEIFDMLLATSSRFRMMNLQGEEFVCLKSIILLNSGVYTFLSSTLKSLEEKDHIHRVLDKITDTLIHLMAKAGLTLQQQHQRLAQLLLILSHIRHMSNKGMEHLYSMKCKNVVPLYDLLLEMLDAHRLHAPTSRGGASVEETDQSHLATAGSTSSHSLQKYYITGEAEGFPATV
Sequence of Thyrotropin receptor (Homo sapiens) (P16473 whole entry, looked up): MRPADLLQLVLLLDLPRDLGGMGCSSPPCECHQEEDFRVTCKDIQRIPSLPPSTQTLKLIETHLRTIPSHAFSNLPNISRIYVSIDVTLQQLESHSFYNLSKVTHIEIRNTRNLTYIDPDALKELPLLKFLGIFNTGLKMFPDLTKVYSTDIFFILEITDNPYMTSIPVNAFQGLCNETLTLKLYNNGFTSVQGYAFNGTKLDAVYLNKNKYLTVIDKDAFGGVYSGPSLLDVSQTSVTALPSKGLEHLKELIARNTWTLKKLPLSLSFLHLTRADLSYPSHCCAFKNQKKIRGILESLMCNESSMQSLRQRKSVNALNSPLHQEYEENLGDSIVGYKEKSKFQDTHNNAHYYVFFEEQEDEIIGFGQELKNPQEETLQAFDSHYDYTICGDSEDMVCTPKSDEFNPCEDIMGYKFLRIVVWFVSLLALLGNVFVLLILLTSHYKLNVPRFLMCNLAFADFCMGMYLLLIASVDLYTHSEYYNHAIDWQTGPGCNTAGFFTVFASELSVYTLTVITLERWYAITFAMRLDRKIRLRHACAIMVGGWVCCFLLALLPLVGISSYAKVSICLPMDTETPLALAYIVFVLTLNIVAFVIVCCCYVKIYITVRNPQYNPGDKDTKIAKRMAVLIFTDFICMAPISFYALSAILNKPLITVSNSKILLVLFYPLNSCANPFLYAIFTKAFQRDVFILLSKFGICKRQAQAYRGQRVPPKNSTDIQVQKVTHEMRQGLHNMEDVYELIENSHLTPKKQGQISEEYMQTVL
Sequence of Androgen receptor (Homo sapiens) (P10275 whole entry, looked up): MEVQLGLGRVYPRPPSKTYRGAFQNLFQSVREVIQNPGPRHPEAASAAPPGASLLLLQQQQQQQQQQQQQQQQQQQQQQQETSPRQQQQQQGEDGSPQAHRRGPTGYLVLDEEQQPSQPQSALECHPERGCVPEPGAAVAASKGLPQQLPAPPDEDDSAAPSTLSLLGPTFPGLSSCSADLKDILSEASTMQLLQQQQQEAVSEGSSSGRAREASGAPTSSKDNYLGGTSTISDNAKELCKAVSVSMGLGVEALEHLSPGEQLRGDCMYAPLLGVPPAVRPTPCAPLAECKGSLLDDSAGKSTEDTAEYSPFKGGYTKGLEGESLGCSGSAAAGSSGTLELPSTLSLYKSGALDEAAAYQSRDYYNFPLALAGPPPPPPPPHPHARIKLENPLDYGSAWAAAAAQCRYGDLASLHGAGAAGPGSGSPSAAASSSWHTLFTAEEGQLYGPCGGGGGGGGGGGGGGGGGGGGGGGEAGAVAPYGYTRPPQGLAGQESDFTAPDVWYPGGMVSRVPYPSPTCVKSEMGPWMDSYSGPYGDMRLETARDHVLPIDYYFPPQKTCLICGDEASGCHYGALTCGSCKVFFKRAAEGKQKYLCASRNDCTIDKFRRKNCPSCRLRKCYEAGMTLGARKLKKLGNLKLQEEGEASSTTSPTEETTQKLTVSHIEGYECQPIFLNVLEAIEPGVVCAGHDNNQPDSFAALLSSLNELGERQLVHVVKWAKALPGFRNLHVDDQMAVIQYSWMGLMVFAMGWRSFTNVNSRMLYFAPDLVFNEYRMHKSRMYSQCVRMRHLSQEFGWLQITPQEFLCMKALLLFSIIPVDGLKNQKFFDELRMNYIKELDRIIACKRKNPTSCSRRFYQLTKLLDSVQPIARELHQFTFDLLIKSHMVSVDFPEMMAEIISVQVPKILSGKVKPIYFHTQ
Sequence of Progesterone receptor (Homo sapiens) (P06401 whole entry, looked up): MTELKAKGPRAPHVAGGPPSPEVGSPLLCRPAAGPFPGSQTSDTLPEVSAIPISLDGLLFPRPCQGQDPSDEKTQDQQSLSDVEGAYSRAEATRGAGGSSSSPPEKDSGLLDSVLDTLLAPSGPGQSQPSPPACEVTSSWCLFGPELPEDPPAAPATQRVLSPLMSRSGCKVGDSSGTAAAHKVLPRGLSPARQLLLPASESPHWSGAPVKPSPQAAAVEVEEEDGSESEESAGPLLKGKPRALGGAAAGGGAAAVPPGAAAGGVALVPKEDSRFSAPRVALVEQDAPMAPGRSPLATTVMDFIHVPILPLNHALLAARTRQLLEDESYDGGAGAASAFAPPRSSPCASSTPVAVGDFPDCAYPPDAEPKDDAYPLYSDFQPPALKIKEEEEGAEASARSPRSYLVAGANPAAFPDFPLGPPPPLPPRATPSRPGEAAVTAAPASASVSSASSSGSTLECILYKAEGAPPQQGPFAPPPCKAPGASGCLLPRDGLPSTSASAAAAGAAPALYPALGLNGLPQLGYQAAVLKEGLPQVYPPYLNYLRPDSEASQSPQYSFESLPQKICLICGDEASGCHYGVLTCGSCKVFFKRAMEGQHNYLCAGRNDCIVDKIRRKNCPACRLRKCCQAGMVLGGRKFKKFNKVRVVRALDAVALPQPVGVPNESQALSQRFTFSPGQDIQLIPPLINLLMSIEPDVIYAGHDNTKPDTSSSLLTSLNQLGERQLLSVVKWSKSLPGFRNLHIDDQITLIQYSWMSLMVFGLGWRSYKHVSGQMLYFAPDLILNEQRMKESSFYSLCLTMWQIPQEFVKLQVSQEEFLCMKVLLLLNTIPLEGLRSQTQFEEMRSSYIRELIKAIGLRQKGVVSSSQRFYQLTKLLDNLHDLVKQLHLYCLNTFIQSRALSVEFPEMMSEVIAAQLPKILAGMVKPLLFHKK

CCCCCCCCCCCC[N+](C)(C)CCOc1ccccc1
61.1 µM (active) and inactive: [5]
48.6 µM (active) and inactive: [1]
active: [6] 24.3 µM | [7] 48.6 µM | [9] 3.44 µM and 473 nM | [10] 68.6 µM | [11] 21.7 µM and 11.9 µM | [12] 19.3 µM and 15 µM
54.5 µM (active) and inactive: [2]
not listed: [18] | [19] | [20]
inactive: all other assays above

O=S(=O)(Cl)Cl
not listed: [3] | [20]
inactive: all other assays above

CCCC1CCCCN1 (stereo not given)
not listed: [11] | [18] | [19] | [20]
inactive: all other assays above

O=CC=O
not listed: [5] | [6] | [11] | [18]
inactive: all other assays above

CC(C)c1ccc(NC(=O)N(C)C)cc1
active: [4] 24.3 µM
not listed: [3] | [20]
inactive: all other assays above

COP(=O)(OC)OC(Br)C(Cl)(Cl)Br (stereo not given)
active: [9] 12.2 µM
not listed: [3] | [17]
inactive: all other assays above

CCCC(C)(COC(N)=O)COC(=O)NC(C)C (stereo not given)
not listed: [5] | [6] | [17] | [18] | [19] | [20]
inactive: all other assays above

N#CC(C#N)=Cc1ccc(O)c(O)c1
active: [9] 7.5 µM
not listed: [5] | [7] | [11] | [17] | [18] | [19]
inactive: all other assays above

CCCCC1C(=O)NC(=O)N(C2CCCCC2)C1=O (stereo not given)
not listed: [5] | [6] | [12] | [14] | [15] | [17] | [20]
inactive: all other assays above

NCCc1cc(O)c(O)cc1O
not listed: [6] | [15] | [16] | [18] | [19] | [20]
inactive: all other assays above

CC(C)(C)NCC(O)c1cc(Cl)c(N)c(C(F)(F)F)c1 (stereo not given)
active: [6] 7.5 µM | [7] 9.44 µM
not listed: [12] | [14] | [16] | [19]
inactive: all other assays above

CC[N+]1(CCOC(=O)C(O)(c2ccccc2)c2ccccc2)CCCCC1
not listed: [6] | [18] | [19] | [20]
inactive: all other assays above

Cc1nc2ccccc2c(=O)n1-c1ccccc1Cl
active: [6] 10.6 µM
not listed: [7] | [9] | [11] | [14] | [15] | [16] | [20]
inactive: all other assays above

C[C@H](N)[C@H](O)c1ccc(O)c(O)c1
not listed: [9] | [11] | [14] | [15] | [19] | [20]
inactive: all other assays above

COC(=O)C1(O)c2ccccc2-c2ccccc21
not listed: [3] | [12]
inactive: all other assays above
